# Test results as given in PubChem BioAssay (NCATS).
# Results filed as inconclusive are left out. A call without a number means that no potency is given here. The source made the active and inactive calls. Calls come from the whole dose curve; as a rule, active = well fitted inhibition curve with a large enough effect; inconclusive = small, poorly fitted or top-dose-only effect; inactive = flat fitted curve, though single readings scatter.
# Target: Lysine-specific demethylase 5B (Homo sapiens) (UniProt Q9UGL1)
# Assay: Optimization screen for KDM5B Histone Demethylases FDH coupled qHTS against the LOPAC library (AID 1347166)
# Conditions: KDM5B demethylation, FDH-coupled NADH fluorescence (FDH is formaldehyde dehydrogenase); series mostly up to 57.5 µM
# Text: Assay Submitter (PI): Qin Yan, Ph.D. (Yale University) and Xiaodong Cheng, Ph.D. (MD Anderson)
# This project was funded as part of the NCI NEXT Program and Chemical Biology Consortium (CBC)
# The histone demethylases, KDM5A and KDM5B catalyze the demethylation of lysine 4 on histone H3 (H3K4me3/2). They
# are overexpressed in a variety of cancers and have been implicated in cancer cell growth, metastasis, drug resistance, and tumor growth. KDM5A is amplified and overexpressed in breast and gastric cancer; and is translocated in leukemia. While KDM5B is highly expressed in human mammary tumors and breast cancer cell lines, but not in normal adult breast tissue. Moreover, knockdown of KDM5B leads to upregulation of tumor suppressor genes, including BRCA1. The goal of this project is to employ qHTS to identify selective small molecule inhibitors of KDM5A/B demethylase activity to better understand the role of KDM5 in cancer and to develop novel therapies.
# We employed an FDH-coupled assay previously reported by Sakurai et al. to monitor in vitro KDM5 demethylase activity. Compounds showing dose response inhibition are re-acquired, validated, and tested for non-specific interference with the formaldehyde dehydrogenase (FDH) counterscreen. True inhibitors are validated using an AlphaLisa secondary screen, which employs an H3K4(me2-1)-specific antibody to monitor demethylation of a biotin-tagged H3K4(me3) peptide substrate. Inhibitors are profiled against KDM4A and KDM6A AlphaLisa counterscreens to determine level of demethylase specificity; and against the TruHits counterscreen to eliminate non-specific inhibitory activity on the AlphaLISA detection method. Selective inhibitors identified from the primary and secondary screening are tested in cells using immunofluorescence to monitor global H3K4 tri-methylation as a measure of KDM5A/B inhibition. This assay is run against the NCGC Lopac collection of about 1,200 compounds to evaluate its amenability to quantitative High Throughput Screening (qHTS) platform.
# Early Translation Branch (ETB)
# National Center for Advancing Translational Sciences (NCATS), Rockville, MD
# National Institute of Health (NIH), Bethesda, Maryland
# [1] Sakurai, M et al. A miniaturized screen for inhibitors of Jumonji histone demethylases. Mol Biosyst. 2010 Feb;6(2):357-64. doi: 10.1039/b912993f. Epub 2009 Oct 8.
# 1536-well Black, solid bottom, medium binding assay plate is purchased from Greiner Bio-one. The enzymes (KDM5B) and substrate (H3K4me3/2) are provided by the principal investigators. The buffer for this assay is composed of 50mM HEPES at pH 7.5 with 0.01% Tween-20.
# FDH coupled qHTS protocol:
# Three microliter enzyme mix (buffer + 200nM KDM5BDeltaAP final concentration) is dispensed into the assay plate using the BioRAPTR Flying Reagent Dispenser (FRD; Beckton-Dickenson). Compound (at various final concentration) and control solution is pin transferred to the assay plate using the Kalypsys 1536-pin tool apparatus. The assay plate is incubated for 10 min at room temperature followed by addition of 1uL substrate mix (buffer + 100uM ascorbic acid, 50uM ferrous ammonium sulfate, 12.5uM H3K4Me3, 25uM a-ketoglutarate, 0.25 mM NAD+, 0.25 U/mL formaldehyde dehydrogenase using the FRD yielding a total reaction volume of 4 uL. Initial fluorescence (Read1) is detected using the PerkinElmer ViewLux plate reader equipped with 340 nm excitation and 450 nm emission filters. The final fluorescence (Read2) signal is obtained after 30 min of room temperature incubation. Delta RFU is calculated (Read2 - Read1) and is used to generated dose response curves
# Chain of Lysine-specific demethylase 5B (Homo sapiens) (Q9UGL1 whole entry, looked up): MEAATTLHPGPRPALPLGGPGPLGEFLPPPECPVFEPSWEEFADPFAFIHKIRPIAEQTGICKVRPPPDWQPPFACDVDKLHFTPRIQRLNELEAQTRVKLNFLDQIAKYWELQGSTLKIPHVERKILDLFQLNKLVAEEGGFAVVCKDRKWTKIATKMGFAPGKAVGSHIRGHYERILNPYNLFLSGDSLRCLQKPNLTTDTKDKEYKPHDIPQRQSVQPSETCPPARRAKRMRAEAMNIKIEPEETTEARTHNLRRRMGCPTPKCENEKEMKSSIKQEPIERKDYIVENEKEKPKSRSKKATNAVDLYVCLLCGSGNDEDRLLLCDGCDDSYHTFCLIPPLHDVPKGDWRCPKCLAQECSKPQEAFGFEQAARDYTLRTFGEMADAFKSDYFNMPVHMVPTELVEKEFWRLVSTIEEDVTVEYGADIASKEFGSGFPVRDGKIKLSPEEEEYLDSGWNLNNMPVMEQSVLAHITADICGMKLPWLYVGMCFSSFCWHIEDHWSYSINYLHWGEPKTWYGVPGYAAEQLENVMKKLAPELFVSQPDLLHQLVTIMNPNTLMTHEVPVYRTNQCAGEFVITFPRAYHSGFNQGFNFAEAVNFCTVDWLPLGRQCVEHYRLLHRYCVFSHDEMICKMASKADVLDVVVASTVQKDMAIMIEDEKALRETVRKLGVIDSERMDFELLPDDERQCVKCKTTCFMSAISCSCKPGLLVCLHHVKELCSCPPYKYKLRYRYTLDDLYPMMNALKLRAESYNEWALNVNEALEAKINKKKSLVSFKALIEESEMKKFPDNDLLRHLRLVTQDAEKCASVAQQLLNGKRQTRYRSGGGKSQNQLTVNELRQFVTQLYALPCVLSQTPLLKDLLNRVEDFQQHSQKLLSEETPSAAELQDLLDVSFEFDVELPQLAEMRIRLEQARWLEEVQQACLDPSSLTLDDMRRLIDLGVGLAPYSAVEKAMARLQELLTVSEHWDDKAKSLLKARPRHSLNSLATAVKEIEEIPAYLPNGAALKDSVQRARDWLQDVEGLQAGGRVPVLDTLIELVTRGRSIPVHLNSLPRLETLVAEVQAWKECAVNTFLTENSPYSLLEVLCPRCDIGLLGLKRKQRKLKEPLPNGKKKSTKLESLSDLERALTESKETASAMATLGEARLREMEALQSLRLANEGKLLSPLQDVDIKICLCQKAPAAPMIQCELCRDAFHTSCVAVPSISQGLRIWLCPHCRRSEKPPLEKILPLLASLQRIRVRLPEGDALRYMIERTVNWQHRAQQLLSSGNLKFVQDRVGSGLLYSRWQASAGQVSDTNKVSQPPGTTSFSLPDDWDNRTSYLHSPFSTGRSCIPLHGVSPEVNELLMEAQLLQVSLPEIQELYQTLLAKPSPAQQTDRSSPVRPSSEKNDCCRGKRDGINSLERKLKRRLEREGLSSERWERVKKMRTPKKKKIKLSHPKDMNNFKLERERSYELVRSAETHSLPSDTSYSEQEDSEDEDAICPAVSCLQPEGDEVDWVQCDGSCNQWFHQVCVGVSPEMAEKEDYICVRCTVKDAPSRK
row,SMILES,Potency
1,CCN(CC)CCCN(c1ccccc1)C1Cc2ccccc2C1,inactive
2,FC(F)(F)c1ccccc1-n1ccnc1,inactive
3,COc1cc(Cc2cnc(N)nc2N)cc(OC)c1OC,inactive
4,CSc1ccc(C(=O)c2[nH]c(=O)[nH]c2C)cc1,inactive
5,COc1cc2c(cc1OC)-c1cc(=Nc3c(C)cc(C)cc3C)n(C)c(=O)n1CC2,inactive
6,CC(C)NNC(=O)c1ccncc1,inactive
7,O=C(O)CN(CCOCCOCCN(CC(=O)O)CC(=O)O)CC(=O)O,inactive
8,Cc1ccc(S(=O)(=O)NC(=O)NN2CCCCCC2)cc1,inactive
9,C[C@]12CCC(=O)C=C1CC[C@@H]1[C@@H]2C(=O)C[C@@]2(C)[C@H]1CC[C@]2(O)C(=O)CO,inactive
10,CNCCC(Oc1ccccc1OC)c1ccccc1 (stereo not given),inactive
11,CN(C)CCOC(=O)COc1ccc(Cl)cc1,inactive
12,Nc1ncn([C@@H]2O[C@H](CO)[C@@H](O)[C@H]2O)c(=O)n1,inactive
13,Nc1c2c(nc3ccccc13)CCCC2O (stereo not given),inactive
14,CCn1ccnc1CC1COc2ccccc2O1 (stereo not given),inactive
15,CO[C@@]1(NC(=O)CSCC#N)C(=O)N2C(C(=O)O)=C(CSc3nnnn3C)CS[C@@H]21,inactive
16,NC(=O)c1cn(Cc2c(F)cccc2F)nn1,inactive
17,CC(C)(C)c1ccc(C(=O)CCCN2CCC(OC(c3ccccc3)c3ccccc3)CC2)cc1,inactive
18,Cc1ccc(/C(=C\CN2CCCC2)c2ccccn2)cc1,inactive
19,CCCC(C(=O)OCCN(CC)CC)(c1ccccc1)c1ccccc1,inactive
20,C(=C\c1ccccc1)/CN1CCN(C(c2ccccc2)c2ccccc2)CC1,inactive

row,SMILES,Potency
1,Cc1cc(C)c(/C=C2\C(=O)Nc3ccccc32)[nH]1,inactive
2,COCCOC(=O)C1=C(C)NC(C)=C(C(=O)OC(C)C)C1c1cccc([N+](=O)[O-])c1 (stereo not given),inactive
3,CCN1CCc2nc(N)oc2CC1,inactive
4,C#CCN(C)CCCOc1ccc(Cl)cc1Cl,inactive
5,CCc1c(C)[nH]c2c1C(=O)C(CN1CCOCC1)CC2 (stereo not given),inactive
6,CCCCNc1ccc(C(=O)OCCN(C)C)cc1,inactive
7,O=C1CC2(CCCC2)CC(=O)N1CCCCN1CCN(c2ncccn2)CC1,inactive
8,CC(=O)OC(C)C[N+](C)(C)C (stereo not given),inactive
9,CCN(CC)CC(=O)Nc1c(C)cccc1C,inactive
10,CC(=O)Nc1nnc(S(N)(=O)=O)s1,inactive
11,CN(C)C/C=C(/c1ccc(Br)cc1)c1cccnc1,inactive
12,CN(C)C(=O)Oc1cccc([N+](C)(C)C)c1,inactive
13,Cc1ccc(Cl)c(Nc2ccccc2C(=O)O)c1Cl,inactive
14,CCN(CC)CCNC(=O)c1cc(S(C)(=O)=O)ccc1OC,inactive
15,Cc1nnc(SCC2=C(C(=O)O)N3C(=O)[C@@H](NC(=O)Cn4cnnn4)[C@H]3SC2)s1,inactive
16,Fc1ccc(C(c2ccc(F)cc2)N2CCN(C/C=C/c3ccccc3)CC2)cc1,inactive
17,CCCN(CCC)C(=O)C(CCC(=O)O)NC(=O)c1ccccc1 (stereo not given),inactive
18,COc1ccc2c(c1OC)C(=O)O[C@@H]2[C@H]1c2c(cc3c(c2OC)OCO3)CCN1C,inactive
19,CCOC(=O)C1=C(C)NC(C)=C(C(=O)OC)C1c1cccc([N+](=O)[O-])c1 (stereo not given),inactive
20,C=CCc1ccccc1OCC(O)CNC(C)C (stereo not given),inactive
